{
  "source": "PubChem BioAssay (NCATS)",
  "note": "Inconclusive results are not listed. Where a call stands in place of a potency, no number is given. Active and inactive are the calls of the source. The call rests on the fitted dose curve; in most records, active means well fitted inhibition curve with a large enough effect; inconclusive means small, poorly fitted or top-dose-only effect; inactive means no such curve, though single readings can be large or run the other way.",
  "data": [
    {"experiment": "Primary qHTS for small molecule stabilizers of the endoplasmic reticulum resident proteome: Secreted ER Calcium Modulated Protein (SERCaMP) assay (AID 1508630)", "settings": "SH-SY5Y GLuc-SERCaMP (Gaussia luciferase released on ER calcium loss) secretion, thapsigargin, luminescence; series mostly up to 38.4 µM; activity change, negative = inhibition: at the top concentration", "outline": "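The SH-SY5Y reporter protocol was run at 3 concentrations up to 38.3 uM (primary) or 11 concentrations (follow-up): 16 h compound, 100 nM thapsigargin for 4 h, then extracellular luciferase luminescence.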", "values": [
      {"smiles": "COC(=O)Nc1nc2ccc(Sc3ccccc3)cc2[nH]1", "Potency": "inactive"},
      {"smiles": "Cn1c(=O)c2c(ncn2CC(O)CO)n(C)c1=O", "note": "(stereo not given)", "activity change, negative = inhibition": "-9.61% (inactive)"},
      {"smiles": "CC(C(=O)O)c1ccc2c(c1)CC(=O)c1ccccc1S2", "note": "(stereo not given)", "activity change, negative = inhibition": "-77.1% (inactive)"},
      {"smiles": "CN1CCN(c2c(F)cc3c(=O)c(C(=O)O)cn4c3c2OCN4C)CC1", "Potency": "inactive"},
      {"smiles": "COc1cc(NCc2ccc3nc(N)nc(N)c3c2C)cc(OC)c1OC", "Potency": "inactive"},
      {"smiles": "CCC(C)(C)c1ccc(CC(C)CN2C[C@@H](C)O[C@@H](C)C2)cc1", "note": "(stereo not given in full)", "Potency": "inactive"},
      {"smiles": "C#CCN[C@@H]1CCc2ccccc21", "Potency": "inactive"},
      {"smiles": "CC[C@H](C)C(=O)O[C@H]1C[C@@H](C)C=C2C=C[C@H](C)[C@H](CC[C@@H]3C[C@@H](O)CC(=O)O3)[C@H]21", "Potency": "inactive"},
      {"smiles": "NNC(=O)c1ccncc1", "Potency": "inactive"},
      {"smiles": "COc1ccc(-c2ccc3cc(C(=O)O)ccc3c2)cc1C12CC3CC(CC(C3)C1)C2", "Potency": "inactive"},
      {"smiles": "NC1(c2ccc(-c3nc4ccn5c(=O)[nH]nc5c4cc3-c3ccccc3)cc2)CCC1", "Potency": "inactive"},
      {"smiles": "O=C(O)CSCC(=O)NC1CCSC1=O", "note": "(stereo not given)", "Potency": "inactive"},
      {"smiles": "CC1=CC(=O)c2ccccc2C1=O", "Potency": "inactive"},
      {"smiles": "C[C@@H]1CN(c2c(F)c(N)c3c(=O)c(C(=O)O)cn(C4CC4)c3c2F)C[C@H](C)N1", "Potency": "inactive"},
      {"smiles": "C1CCC(C(CC2CCCCN2)C2CCCCC2)CC1", "note": "(stereo not given)", "Potency": "inactive"},
      {"smiles": "O=S(=O)(O)CCS", "Potency": "inactive"},
      {"smiles": "CCCCOc1ccc(CC(=O)NO)cc1", "Potency": "inactive"},
      {"smiles": "Nc1nc(=S)c2[nH]cnc2[nH]1", "Potency": "inactive"},
      {"smiles": "CCOCC(O)COc1ccc(NC(=O)CC[S+](C)C)cc1", "note": "(stereo not given)", "Potency": "inactive"},
      {"smiles": "CN(C)CCc1c[nH]c2ccc(CS(=O)(=O)N3CCCC3)cc12", "Potency": "inactive"}
    ]}
  ]
}
